Experimental data reported in PubChem BioAssay (NCATS).
Inconclusive results are not listed. Active and inactive are the calls of the source. The call rests on the fitted dose curve; in most records, active means well fitted curve in the direction sought with a large enough effect; inconclusive means small, poorly fitted or top-dose-only effect, or another doubt; inactive means no such curve, though single readings can be large; an effect the other way counts as inactive or inconclusive. Non-standard residues stand in square brackets, D forms with d. Residues, ends and D or L forms follow the SMILES beside them. *: point of attachment. Sta = CC(C)C[C@H](N)[C@@H](O)CC(=O)O; Isovaleryl = CC(C)CC(=O)*

Key:
Es-2 = test: Primary qHTS to identify gynecologic anti-cancer compounds using libraries of approved drugs and bioactive compounds (AID 1345084); settings: Gynecologic cancer cell panel viability, ATPlite luminescence, 48 h; series mostly up to 57.5 µM; further: nearly all actives have a fitted effect of over 55% in size
Procedure, shortened: (§1)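 Luminescence from the ATPlite ATP-monitoring reagent indicates viable cell number; lower signal means cytotoxicity. Cells received compound 16 h after seeding and were exposed for 48 h across five concentrations.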

HeLa = test: as above; settings: Gynecologic cancer cell panel viability, ATPlite luminescence, 48 h; series mostly up to 57.5 µM
Procedure, shortened: as §1

Hek293T = test: as above; settings: Gynecologic cancer cell panel viability, ATPlite luminescence, 48 h, control line for the selectivity index; series mostly up to 57.5 µM
Procedure, shortened: as §1

JEG-3 = test: as above; settings: Gynecologic cancer cell panel viability, ATPlite luminescence, 48 h; series mostly up to 57.5 µM
Procedure, shortened: as §1

OV90 = test: as above; settings: Gynecologic cancer cell panel viability, ATPlite luminescence, 48 h; series mostly up to 57.5 µM
Procedure, shortened: as §1

PA-1 = test: as above; settings: Gynecologic cancer cell panel viability, ATPlite luminescence, 48 h; series mostly up to 57.5 µM
Procedure, shortened: as §1

SKOV3 = test: as above; settings: Gynecologic cancer cell panel viability, ATPlite luminescence, 48 h; series mostly up to 57.5 µM
Procedure, shortened: as §1

Tov-21-G = test: as above; settings: Gynecologic cancer cell panel viability, ATPlite luminescence, 48 h; series mostly up to 57.5 µM
Procedure, shortened: as §1

Tov112D = test: as above; settings: Gynecologic cancer cell panel viability, ATPlite luminescence, 48 h; series mostly up to 57.5 µM
Procedure, shortened: as §1

[1] = Drug repurposing screens with cells derived from glioblastoma tumor samples (AID 1345199); settings: GBM patient neurospheres viability, ATP luminescence, 48 h; further: nearly all actives have a fitted effect of over 40% in size; further: potency means the concentration at half of the fitted maximal effect
Procedure, shortened: (§2)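 Primary testing used CD133+ neurospheres from four GBM patients, seven concentrations, 48 h exposure and ATP-based viability; confirmation added three slower-growing patient lines.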

astro = test: as above; settings: viability, ATP luminescence, 48 h; series mostly up to 45.9 µM
Procedure, shortened: as §2

[2] = at 45.9 µM (top of the series), tumour line B
[3] = at 45.9 µM (top of the series), tumour line D
[4] = at 46.1 µM (top of the series), tumour line C
[5] = at 46 µM (top of the series), tumour line A
On the % scale 0 is the no-effect control and ±100 the full control effect.

COc1ccc(C2(C#N)CCC(C(=O)O)CC2)cc1OC1CCCC1 (stereo not drawn)
inactive: Potency (Es-2) | Potency (HeLa) | Potency (Hek293T) | Potency (JEG-3) | Potency (OV90) | Potency (PA-1) | Potency (SKOV3) | Potency (Tov-21-G) | Potency (Tov112D) | activity, negative = cell killing [1, 2] -12.3% | activity, negative = cell killing [1, 3] -10.6% | activity, negative = cell killing [1, 4] -18.3% | Potency (astro)

COc1c(O)cc2c(c1O)[C@@H]1O[C@H](CO)[C@@H](O)[C@H](O)[C@H]1OC2=O
inactive: Potency (Es-2) | Potency (HeLa) | Potency (Hek293T) | Potency (JEG-3) | Potency (OV90) | Potency (PA-1) | Potency (SKOV3) | Potency (Tov-21-G) | Potency (Tov112D) | activity, negative = cell killing ([1]; at 20 µM (top of the series), tumour line C) -10.5% | activity, negative = cell killing ([1]; at 21.2 µM (top of the series), tumour line B) -10.4% | activity, negative = cell killing ([1]; at 21.2 µM (top of the series), tumour line D) -25.7% | Potency (astro)

O=C(OC1C[C@H]2CC[C@@H](C1)[N+]21CCCC1)C(O)(c1ccccc1)c1ccccc1 (stereo partly drawn)
inactive: Potency (Es-2) | Potency (HeLa) | Potency (Hek293T) | Potency (JEG-3) | Potency (OV90) | Potency (PA-1) | Potency (SKOV3) | Potency (Tov-21-G) | Potency (Tov112D) | activity, negative = cell killing [1, 2] -3.76% | activity, negative = cell killing [1, 3] -11.8% | activity, negative = cell killing [1, 4] -2.11% | Potency (astro)

CC(S)C(=O)NCC(=O)O (stereo not drawn)
inactive: Potency (Es-2) | Potency (HeLa) | Potency (Hek293T) | Potency (JEG-3) | Potency (OV90) | Potency (PA-1) | Potency (SKOV3) | Potency (Tov-21-G) | Potency (Tov112D) | activity, negative = cell killing [1, 2] -0.523% | activity, negative = cell killing [1, 3] -24.6% | activity, negative = cell killing [1, 5] -28.9% | activity, negative = cell killing [1, 4] -4.37% | Potency (astro)

c1cnc2cc3c(cc2n1)C1CNCC3C1
inactive: Potency (Es-2) | Potency (HeLa) | Potency (Hek293T) | Potency (JEG-3) | Potency (OV90) | Potency (PA-1) | Potency (SKOV3) | Potency (Tov-21-G) | Potency (Tov112D) | activity, negative = cell killing ([1]; at 99.2 µM (top of the series), tumour line C) 7.09% | activity, negative = cell killing ([1]; at 108 µM (top of the series), tumour line A) -15.8% | activity, negative = cell killing ([1]; at 108 µM (top of the series), tumour line B) -8.07% | activity, negative = cell killing ([1]; at 108 µM (top of the series), tumour line D) -25.1% | Potency (astro)

Cn1c(NCCN(CCO)CCCc2ccc([N+](=O)[O-])cc2)cc(=O)n(C)c1=O
active: Potency ([1]; tumour line A) 7.08 µM
inactive: Potency (Es-2) | Potency (HeLa) | Potency (Hek293T) | Potency (JEG-3) | Potency (OV90) | Potency (PA-1) | Potency (Tov-21-G) | Potency (Tov112D) | activity, negative = cell killing [1, 2] -18.9% | activity, negative = cell killing [1, 3] -12.5% | activity, negative = cell killing [1, 4] -1.17% | Potency (astro)

CC(C)CC(=O)N[C@H](C(=O)N[C@H](C(=O)N[C@@H](CC(C)C)[C@@H](O)CC(=O)N[C@@H](C)C(=O)N[C@@H](CC(C)C)[C@@H](O)CC(=O)O)C(C)C)C(C)C (Isovaleryl-VV[Sta]A[Sta]-OH)
inactive: Potency (Es-2) | Potency (HeLa) | Potency (Hek293T) | Potency (JEG-3) | Potency (OV90) | Potency (PA-1) | Potency (Tov-21-G) | Potency (Tov112D) | activity, negative = cell killing [1, 2] -11.5% | activity, negative = cell killing [1, 3] -9.71% | activity, negative = cell killing [1, 5] -22.1% | activity, negative = cell killing [1, 4] -23.6% | Potency (astro)
